This note sets out measurements from PubChem BioAssay AID588 (National Center for Advancing Translational Sciences (NCATS), 2007).

Screen size: about 59,000 compounds; about 25 (0.04%) were called active. The sample holds actives, similar compounds and a random draw of the others, so the mix is not that of the screen. No rule for the calls is given here.

This test is described as follows: qHTS Assay for Spectroscopic Profiling in Resorufin Spectral Region. Conditions: Compound fluorescence, resorufin region 547/598 nm, buffer. The text has this: NIH Molecular Libraries Screening Centers Network [MLSCN] NIH Chemical Genomics Center [NCGC] […] Occasionally, the artifactual effect may originate from the compound#s own spectral or other biophysical properties which generally tend to track its assay concentration. Pre-screening/profiling the library with respect to the compounds# spectral properties should help one exclude false positives early on. While the most informative fluorescent profiling data set is obtained by performing a full excitation and emission scan of each well by using a monochromator-based plate reader, such an approach is practical only on a very limited scale as scanning each well requires long time. An alternative approach, applied here, is to perform plate reader scans using selected excitation and emission wavelength pairs to generate a multidimensional relational database that correlates compound concentration and the respective relative fluorescence intensity at a given wavelength set. A standard curve of resorufin present on each plate as six-point concentration series, was used to compute a normalized fluorescence response, termed dye-equivalent concentration, for each compound at each concentration.
NCGC Assay Protocol Summary: Buffer: 100 mM Tris buffer, pH 8.0 Dye standard plate: The wells in columns 1 through 4 of a Kalypsys polypropylene 1536-well compound plate were filled with standard solutions of fluorophore corresponding to the spectral region of interest. Solutions of resorufin were placed in the following wells: M1, N1: 3 mM, M2, N2: 300 uM, M3, N3: 30 uM, M4, N4: zero (DMSO), O1, P1: 3 uM, O2, P2: […], O3, P3: 300 nM, O4, P4: zero (DMSO). Assay Steps: Six uL of buffer were dispensed to 1536-well Greiner black plates. Compounds and dye standards (23 nL) were transferred via Kalypsys PinTool. The plates were incubated for 15 min at room temperature, and then read on ViewLux (Perkin-Elmer) High-throughput CCD imager using 547 nm and 598 nm excitation and emission filter set. Keywords: NIH Roadmap, MLSCN, MLI, MLSMR, qHTS, NCGC, Resorufin, Fluorescent Profiling.
Background: In qHTS, concentration-response curves come from the screen itself.
`Cc1nc2cnc(Nc3ccccc3)nc2n(C[C@H]2CCCO2)c1=O`: the max dye-equivalent concentration result is “inactive”. Consider `Cc1cc(C)c2[nH]c(=O)c(C(c3nnnn3Cc3ccc4c(c3)OCO4)N3CCCC3)cc2c1` (stereo not given), for which the max dye-equivalent concentration entry was “inactive”. Consider `C[C@H]1O[C@@H](CC(=O)O)Cc2c1c(O)c1c(O)cc(-c3cc(=O)c4c(=O)c5c(c(=O)c=4c3=O)C[C@H](CC(=O)O)O[C@@H]5C)c(O)c1c2O`, for which the max dye-equivalent concentration result is “inactive”. As for `N#CC1=C(N)Oc2n[nH]c(CSc3ccccc3)c2C12C(=O)Nc1ccccc12` (stereo not given), the entry is “inactive”. The same measure for `COc1ccc(O)c(C(=O)c2cnc3onc(C(C)C)c3c2)c1`: “inactive”; for `O=C(COc1ccc2c3c(c(=O)oc2c1)CCC3)NC1CCCCC1`: “inactive”; for `CO[C@@H]1/C=C\O[C@]2(C)Oc3c(C)c(O)c4c(O)c(c(CN(C)C)c(O)c4c3C2=O)NC(=O)/C(C)=C\C=C[C@@H](C)[C@@H](O)[C@H](C)[C@@H](O)[C@H](C)[C@H](OC(C)=O)[C@@H]1C`: “inactive”.

In the case of `Cc1ccccc1N1CCN(S(=O)(=O)C[C@@]23CC[C@H](C[C@H]2NC(=O)[C@@H](N)CCS(C)(=O)=O)C3(C)C)CC1`, the max dye-equivalent concentration entry is “inactive”. Turning to `CCC(C(=O)N1CCOCC1)n1c(C(=O)OC)cc2occc21` (stereo not given), the max dye-equivalent concentration entry was “inactive”. As for `O=C(O)C1OC(C(=O)O)C2C1C(F)(F)C2(F)F` (stereo not given), the max dye-equivalent concentration result is “inactive”. As for `O=C(CCCN1C(=O)CCC1=O)Nc1ccc(Cl)c(C(F)(F)F)c1`, the max dye-equivalent concentration result was “inactive”.

As for `CCCCC[C@H](O)CCCC(=O)O`, the max dye-equivalent concentration entry is “inactive”. Turning to `CNc1ncnc2ccc(-c3cccc(NS(C)(=O)=O)c3)cc12`, the max dye-equivalent concentration result is “inactive”.

With `Cc1ccc(S(=O)(=O)N2CCC(C(=O)N[C@@H](C)C(=O)NCCc3ccccc3)CC2)cc1`, the max dye-equivalent concentration entry is “inactive”.

As for `Cc1ccc(S(=O)(=O)N2CCOCC2)cc1C(=O)NCc1ccc(F)cc1`, the max dye-equivalent concentration result is “inactive”. For the compound `Cc1cccc(-n2c(N)cc(=O)nc2SC(C)C(=O)NC2CCCCC2)c1` (stereo not given), the max dye-equivalent concentration result was “inactive”. As for `CCCCc1cc(=O)oc2cc(C)cc(OCc3nn[nH]n3)c12`, the entry is “inactive”; as for `CSc1ccc(-c2c(C#N)c(N)nc3c2c(C)nn3-c2ccccc2)cc1`, “inactive”. The same measure for `COc1cc(OC)cc(C(=O)NCCSCc2ccco2)c1`: “inactive”; for `COc1ccc(Cc2nnnn2CC(=O)O)cc1`: “inactive”; for `CCOC(=O)N1CCN(C(=O)CSc2nnc(-c3c[nH]c4ccccc34)n2CCOC)CC1`: “inactive”. Regarding `Nc1cc(=O)nc(SCc2ccccc2)n1Cc1ccco1`, the max dye-equivalent concentration result was “inactive”. As for `Cn1c(=O)c(CCc2ccccc2)nc2cnc(Nc3ccccc3)nc21`, the max dye-equivalent concentration result is “inactive”.

On to `C=CCn1c(SCc2nnc(-c3ccccc3)o2)nnc1C(O)c1ccccc1` (stereo not given), for which the max dye-equivalent concentration result was “inactive”. As for `Cc1cnc(CNc2cc(-c3c(C)noc3C)ncn2)cn1`, the max dye-equivalent concentration result is “inactive”. For the compound `Cc1ccc(C)n1C(Cc1ccccc1)C(=O)O` (stereo not given), the max dye-equivalent concentration result is “inactive”. As for `NCCNCC1CCNCC1`, the entry is “inactive”; as for `c1ccc2c(Nc3ccncc3)nc(-c3ccc4c(c3)OCO4)nc2c1`, “inactive”; as for `Cc1cc(C)c(C)c(S(=O)(=O)Nc2ccc(O)cc2)c1C`, “inactive”. In the case of `CC(c1nnc(SCC(=O)Nc2sccc2C#N)n1-c1ccc(Cl)cc1)N(C)C` (stereo not given), the max dye-equivalent concentration entry is “inactive”.
